For 68 compounds, activity, negative = inhibition and AC50 results are on record in PubChem BioAssay AID1851 (National Center for Advancing Translational Sciences (NCATS), 2009).

The structures appear in SMILES notation. The whole screen tested about 16,000 compounds, of which about 2,600 (16%) were called active. Not shown: some 20% with an inconclusive outcome. A selection follows. Unmarked numbers belong to inactive results. Calls follow the shape of the dose curve; as a rule, active = well fitted curve in the direction sought with a large enough effect; inconclusive = small, poorly fitted or top-dose-only effect, or effect the other way; inactive = no such curve, though single readings can be large or run the other way.
% is scaled to controls: 0 for no effect and ±100 for the full control effect.

Chain of Cytochrome P450 2D6 (Homo sapiens) (P10635 whole entry, looked up): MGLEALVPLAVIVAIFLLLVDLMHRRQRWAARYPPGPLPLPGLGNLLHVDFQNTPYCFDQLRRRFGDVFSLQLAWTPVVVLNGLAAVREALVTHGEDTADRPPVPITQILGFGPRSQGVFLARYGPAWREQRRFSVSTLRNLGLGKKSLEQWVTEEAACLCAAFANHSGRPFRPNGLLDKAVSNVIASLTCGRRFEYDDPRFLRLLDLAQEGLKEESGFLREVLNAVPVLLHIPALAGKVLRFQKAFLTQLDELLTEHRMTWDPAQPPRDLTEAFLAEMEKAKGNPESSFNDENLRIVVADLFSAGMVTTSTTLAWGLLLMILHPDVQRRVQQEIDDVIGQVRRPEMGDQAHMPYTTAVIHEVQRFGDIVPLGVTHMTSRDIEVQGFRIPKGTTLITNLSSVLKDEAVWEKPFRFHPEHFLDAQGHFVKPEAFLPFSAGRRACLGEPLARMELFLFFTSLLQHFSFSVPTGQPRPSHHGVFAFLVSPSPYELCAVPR

The test concerns the target Cytochrome P450 2D6 (Homo sapiens) (UniProt P10635). Put plainly: Cytochrome panel assay with activity outcomes. The conditions noted are these: recombinant CYP, pro-luciferin dealkylation, luminescence, p450-cyp2d6; series mostly up to 57.1 µM.
`CCOC(=O)C(C)(C)[C@H](O)C(C)C`: the activity, negative = inhibition was 10.9% [at 11.4 µM].
The term AC50 denotes the concentration at which the activity in the assay is half-maximal. Take `CCCCNC(=O)Cc1coc2ccc3ccccc3c12`: the AC50 was 10000 nM (active).
Consider `O=c1[nH]c(SCc2ccccc2[N+](=O)[O-])nc2nc[nH]c12`, for which the activity, negative = inhibition is -3.83% [at 11.4 µM].
As to `CC(C)c1ccccc1S(=O)c1ccccc1C(C)(C)O` (stereo not drawn), the activity, negative = inhibition is -12.8% [at 11.4 µM].
Regarding `Cc1ccc(/C(C#N)=C/c2cccc([N+](=O)[O-])c2)cc1`, the activity, negative = inhibition is 8% [at 11.4 µM].
As to `COc1cccc(-c2cncnc2NCCc2c[nH]c3ccc(OC)cc23)c1`, the AC50 was 2510 nM (active).
As to `O=C(O)COc1c(Cl)cc(Cl)c2cccnc12`, the activity, negative = inhibition is 2.9% [at 11.4 µM].
For the compound `O=C(Nc1ccnc(-c2cccnc2)n1)c1cccc(Cl)c1Cl`, the AC50 is 2240 nM (active).
As for `CC(=O)NCCc1ccc(O)c(O)c1`, the AC50 result is “inactive”.
Regarding `Cc1noc(NS(=O)(=O)c2ccc(N/C=C/C(=O)c3ccc4c(c3)OCO4)cc2)c1C`, the AC50 result was “inactive”.
The same measure, in the same setting: under `Cc1nc2cnc(Oc3cccc(Cl)c3)nc2n(CCC#N)c1=O` stands “inactive”.
Turning to `CCOC(=O)C(NC(C)=O)C(=O)O` (stereo not drawn), the AC50 entry was “inactive”.
Same read-out and setting: under `CC1=CC(C)(C)Nc2ccc(CSc3ccccc3)cc21` stands 631 nM (active).
Take `O=[N+]([O-])c1cccc(-c2nc(-c3ccncc3)no2)c1`: the AC50 entry is “inactive”.
For `O=C(NC(=S)Nc1cccc(Cl)c1N1CCCCC1)c1cccs1`, the AC50 entry is “inactive”.
As to `CCC(C)NC(=O)c1ccccc1NC(=O)Nc1ccccc1` (stereo not drawn), the AC50 result is “inactive”.
`Oc1ccc(Cl)cc1Cc1cc(Cl)cc(Cc2cc(Cl)ccc2O)c1O`: the activity, negative = inhibition is -10.5% [at 11.4 µM].
For the compound `CC(C)CNC(=S)N1CCN(C)CC1`, the AC50 result is “inactive”.
On to `Cc1ccc(-c2ccc(/C=N\NC(=O)c3cc4c(ccc5ccccc54)o3)o2)cc1[N+](=O)[O-]`, for which the AC50 result was “inactive”.
In the case of `Cc1ccc(S(=O)(=O)N[C@H]2COC(=O)[C@H](C)COC(=O)[C@H](C)NC(=O)C/C=C\[C@H]2C)cc1`, the activity, negative = inhibition is 12.2% [at 11.4 µM].
On the same count and under the same terms, for `O=C1[C@H]2[C@H]3[C@H](O)[C@H](O)C/C(=N/OC[C@@H](O)COCc4ccco4)[C@H]3CC[C@@H]2C(=O)N1C[C@@H]1CCCO1` the value was 14.8% [at 11.4 µM].
As for `Cc1ccc(Cn2nc(C)c(NC(=O)c3cc(-c4ccco4)on3)c2C)cc1`, the AC50 entry was “inactive”.
On the same count and under the same terms, under `CCCCSc1nnc(-c2ccc(C)cc2)n1C` stands “inactive”; under `Cc1cc(NC(=O)c2ccccc2Cl)c(C(C)C)cc1O`, “inactive”.
As for `CO[C@H]1COC(=O)[C@H](C)NC(=O)C/C=C\[C@@H](C)[C@@H](NS(=O)(=O)c2ccc(C)cc2)COC(=O)C/C=C\[C@@H]1C`, the activity, negative = inhibition was 6.92% [at 11.4 µM].
Regarding `Cc1cc(C)cc(C(=O)N(C)[C@H](Cc2ccc(-c3ccccc3)cc2)C(=O)N[C@@H](Cc2c[nH]c3ccccc23)C(=O)O)c1`, the AC50 result is “inactive”.
Regarding `COc1ccc(C(C(=O)NC2CCCC2)N(C(=O)c2snc(-c3ccc(F)cc3)c2N)c2ccc(F)cc2)cc1` (stereo not drawn), the AC50 result is “inactive”.
With `O=C(O)CSCCc1ccccc1`, the activity, negative = inhibition is -0.751% [at 11.4 µM].
As for `COc1ccccc1CN1CCCC2(CCN(C(=O)c3ccco3)CC2)C1`, the AC50 was 2510 nM (active).
Turning to `COC(=O)Cn1c(=O)c2c(nc(Br)n2Cc2ccccc2Cl)n(C)c1=O`, the AC50 result was “inactive”.
As for `Cc1ccc(Oc2nn[nH]n2)cc1`, the AC50 entry is “inactive”.
For the compound `CN1C(=O)/C(=C\c2ccccc2)Sc2ccc(C(=O)N3CCN(c4ccccn4)CC3)cc21`, the AC50 result is “inactive”.
Regarding `Cn1cnc2c(NCc3ccccc3)nc(NCCO)nc21`, the AC50 is 1260 nM (active).
Take `COc1cc(Cl)c(CC(=O)c2c[nH]c3ccccc23)cc1OC`: the activity, negative = inhibition was -18% [at 11.4 µM].
For the compound `CC(C)c1ccc(-c2nnn(CCC(=O)O)n2)cc1`, the AC50 entry was “inactive”.
Still for that read-out and setting: under `CNC(=O)CCc1nc(-c2ccc(C(C)(C)C)cc2)no1` stands “inactive”.
For the compound `C[C@H](NC(=O)c1ccc(Cl)c(Cl)c1)c1ccc(-c2ccccc2)cc1`, the activity, negative = inhibition was -1.17% [at 11.4 µM].
Regarding `c1ccc(CNc2ccnc(-c3cccnc3)n2)cc1`, the AC50 was 1260 nM (active).
On the same count and under the same terms, for `Cc1ccc(CNC(=O)C2CC(c3ccccc3[N+](=O)[O-])=NO2)o1` (stereo not drawn) the value was “inactive”; for `COc1ccc(NC(=O)COC(=O)c2c3c(nc4ccccc24)CCCC3)cc1`, “inactive”.
On the same count and under the same terms, under `O=C(c1ccco1)N1CCC2(CC1)CN(c1ccc(-c3ccccc3)cc1)C2` stands “inactive”; under `O=c1cnc2cnc(N3CCNCC3)nc2n1Cc1ccc(F)cc1`, “inactive”.
For the compound `CC(C)C(=O)NC(=S)Nc1ccccc1C(=O)Nc1ccccc1`, the AC50 entry is “inactive”.
Same read-out and setting: for `Cc1cccc(-c2nnc(SCc3ccccc3)o2)c1` the value was “inactive”; for `COC(=O)c1ccc(N2CCN(CC(=O)c3ccc(-c4ccccc4)cc3)CC2)c([N+](=O)[O-])c1`, 12600 nM (active); for `Cc1cc(NC(=O)c2ccccc2Cl)no1`, “inactive”.
The same measure, in the same setting: under `CCCn1nnc(NC(=O)c2ccc(-c3cccc(Cl)c3)o2)n1` stands “inactive”; under `CCN(CC)C(=O)c1ccc(O)c(OC)c1`, “inactive”.
Still for that read-out and setting: under `CCOC(=O)C1=C(C)Nc2ncnn2C1c1cccnc1` (stereo not drawn) stands “inactive”; under `Cc1ccc(NC(=O)CN2C(=O)S/C(=C\c3cccn3C)C2=O)cc1`, “inactive”.
Regarding `Cc1cc(NCc2ccccn2)ccc1Br`, the AC50 entry was “inactive”.
Still for that read-out and setting: for `COc1ccc(S(=O)(=O)NC2(C(F)(F)F)N=C3SCCN3C2=O)cc1` (stereo not drawn) the value was “inactive”.
For `Cc1noc(C)c1-c1nc(Nc2ccc(F)cc2)c2ccccc2n1`, the AC50 entry was “inactive”.
`COc1cc2nc(N(C)CCCNC(=O)[C@@H]3CCCO3)nc(N)c2cc1OC`: the activity, negative = inhibition was -16% [at 25.6 µM].
For `CN(C)S(=O)(=O)c1cccc(NC(=O)COC(=O)c2ccc(Br)o2)c1`, the AC50 entry is “inactive”.
Same read-out and setting: for `COc1cc(S(C)=O)ccc1-c1nc2ncccc2[nH]1` (stereo not drawn) the value was “inactive”; for `CC(C)NC(=O)N1CCCC2(CCN(C(=O)c3ccco3)CC2)C1`, 2510 nM (active).
`CCSc1nc2c(c(=O)[nH]1)C(c1ccccn1)C1=C(CC(C)(C)CC1=O)N2` (stereo not drawn): the AC50 result was “inactive”.
On the same count and under the same terms, for `c1ccc2c(CSCCc3ccncc3)cccc2c1` the value was 398 nM (active).
Take `Cc1ccc(Nc2nc(-c3sc(NC(=O)c4cccc(Cl)c4)nc3C)cs2)cc1`: the AC50 entry was “inactive”.
Turning to `CN(C)Cc1ccccc1-c1nccc(Nc2ccc(F)cc2)n1`, the AC50 is 10000 nM (active).
Take `CO[C@H]1COC(=O)[C@@H](Cc2ccccc2)NC(=O)[C@@H](C)COC(=O)C/C=C\[C@@H]1C`: the activity, negative = inhibition is 2.58% [at 11.4 µM].
Consider `CN(C)CCNC(=O)C(C(=O)c1ccc(F)cc1)n1ccccc1=O` (stereo not drawn), for which the AC50 result was “inactive”.
The same measure, in the same setting: under `CCCCNC(=O)NC1C(NC(=O)NCCCC)N(C)C(=O)N1C` (stereo not drawn) stands “inactive”; under `COc1ccc(NC(=O)C2CC(=O)NC3=C2C(=O)CC(C)(C)C3)cc1` (stereo not drawn), “inactive”; under `Cc1nn2c(C)nc3sc4c(c3c2nc1=O)CC(C)(C)OC4`, “inactive”.
Same read-out and setting: under `CCOc1c2ccc(C(=O)NCCCCc3ccccc3)cc2nn1C` stands 282 nM (active).
The same measure, in the same setting: for `CCN(CC)S(=O)(=O)c1cc(C(=O)Nc2ccncc2)ccc1Cl` the value was 2240 nM (active).
